# Data as given in ChEMBL document CHEMBL3988442, “University of Dundee, Small-Polar-MMV Screening Library” (2021).
# Molecular target: T1, Aspartate--tRNA(Asp/Asn) ligase (Mycobacterium tuberculosis (strain ATCC 25618 / H37Rv)) (UniProt P9WFW3); note: in the data most compounds retested in dose-response had high values
# T1 sequence (whole entry): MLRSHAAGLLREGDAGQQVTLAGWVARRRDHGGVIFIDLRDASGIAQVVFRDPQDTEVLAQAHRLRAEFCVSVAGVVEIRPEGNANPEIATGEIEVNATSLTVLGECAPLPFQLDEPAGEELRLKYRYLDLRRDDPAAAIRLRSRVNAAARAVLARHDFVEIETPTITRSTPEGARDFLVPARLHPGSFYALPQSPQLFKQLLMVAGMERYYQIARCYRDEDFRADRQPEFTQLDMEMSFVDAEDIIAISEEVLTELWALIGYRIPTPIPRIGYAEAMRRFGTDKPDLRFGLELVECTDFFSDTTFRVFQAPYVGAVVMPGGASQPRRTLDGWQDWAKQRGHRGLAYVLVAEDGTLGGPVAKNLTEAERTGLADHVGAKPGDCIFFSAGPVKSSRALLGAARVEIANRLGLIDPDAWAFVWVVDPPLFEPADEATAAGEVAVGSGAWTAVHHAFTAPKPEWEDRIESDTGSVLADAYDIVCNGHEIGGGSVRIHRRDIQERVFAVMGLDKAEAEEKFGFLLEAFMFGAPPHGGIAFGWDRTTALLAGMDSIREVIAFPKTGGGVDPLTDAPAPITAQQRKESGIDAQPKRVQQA
# Test: Assay for Asp RNA synthetase-1 from Mycobacterium tuberculosis
# Type: functional
# Set-up: scale not given: direction of the effect not stated beside the values
# Details: 30 µM
row,SMILES,Percent Effect [%]
1,Cc1cnn(CC2CN(CC(=O)N(C)Cc3cccs3)CCO2)c1 (stereo not given),-5.6
2,Cc1nc(C)n(CC2CCCN(c3ncnc4sccc34)C2)n1 (stereo not given),1.08
3,CC(C(=O)N1CCCN(c2ncccc2C#N)CC1)n1ccnc1 (stereo not given),-0.45
4,CC(C)n1cc(S(=O)(=O)N2CCCCC2)cn1,-0.668
5,Cc1nn(C)c2c(NCc3ccccc3F)nc(C3CC3)nc12,12.5
6,O=C(O)c1nnn(-c2ccc(F)c(F)c2)c1-c1ccncc1,2.4
7,CC(Cn1cccn1)NCc1nc(-c2cccc(Cl)c2)no1 (stereo not given),-3.34
8,Cc1ncc(-c2nc3cc(S(=O)(=O)N4CCCC4)ccc3n2C)cn1,6.27
9,Cc1n[nH]c(C2CN(C(=O)CCc3ccsc3)CCO2)n1 (stereo not given),3.08
10,COc1ccc(-c2nc(CN3CCCC3Cn3cccn3)no2)cc1 (stereo not given),-3.19
11,CN(CCCOc1ccccc1)C(=O)CN1CCc2cncnc2C1,5.73
12,O=S(=O)(C1CC1)N1CCC2(CC1)CC(Oc1cccnc1)CO2 (stereo not given),6.21
13,O=C1CC[C@H]2[C@H](CCN2C(=O)C2CCCO2)N1Cc1ccncc1 (stereo not given in full),3.48
14,COCc1nc2cc(NCc3ccncc3)ccc2o1,57.1
15,COc1ccc(-c2cnc(CN3CCn4c(C)nnc4C3)o2)cc1,0.144
16,Cc1ccc(S(=O)(=O)N2CCOc3ccccc32)cc1C(=O)O,-1.83
17,COC(=O)c1ccc(N2CCN(CCC#N)C(C)C2)cc1 (stereo not given),2.13
18,Cn1ccnc1CN1C[C@@H](CN2CCC(CO)CC2)[C@@H](CO)C1,-1.77
19,c1ccc(-c2noc(CN3CCc4cncnc4C3)n2)nc1,2.21
20,Cc1ccc([C@@H]2CN(C(=O)c3csc(C)n3)C[C@H]2NC(=O)C2CC2)cc1,-3.36

# Molecular target: Shiga toxin 2 (Escherichia coli O157:H7) (UniProt P09385+P09386)
# Test: E. coli 0.157:H7 Shiga Toxin SOP - stx2 screening assay
# Type: functional
# Set-up: scale not given: direction of the effect not stated beside the values
# Details: 30 µM
row,SMILES,Percent Effect [%]
1,CC(=O)NCC(=O)N1C[C@H](OCc2cccnc2)[C@H]2COC[C@H]21,-22.3
2,Cc1nc(C)n(C2CCCN(C(=O)c3cnc[nH]3)C2)n1 (stereo not given),9.84
3,O=C(c1cccc(F)c1)N1CCOC(c2nc(-c3ncccn3)no2)C1 (stereo not given),3.39
4,Cc1nn(C)c(C)c1C1CCCN1C(=O)CCc1cscn1 (stereo not given),20.4
5,CCNC(=O)CCN1CCC(c2cc(N3CCOCC3)nc(C)n2)CC1,-10.2
6,CCCc1noc(CCC(=O)NC(C)c2nnc3n2CCCCC3)n1 (stereo not given),-15.1
7,CN(CCCc1ccccc1)Cc1nc2c(cnn2C)c(=O)[nH]1,28.4
8,Cc1ccccc1OCCC(=O)OC(C)C(=O)Nc1sccc1C(N)=O (stereo not given),-38.1
9,CCn1cc(NC(=O)NCc2ccc3c(c2)OCCO3)cn1,-43.3
10,CC(C)c1nc(CN(C)CC2CCN(CCO)CC2)no1,-7.83
11,CC(C)c1nc(C2CCCN2CCc2ccncc2)no1 (stereo not given),-7.28
12,Cc1cc(NC(=O)NCCc2cccs2)n(C)n1,-38.4
13,NC(=O)c1cc(C2CCCN(CCOCC(F)(F)F)C2)n[nH]1 (stereo not given),-3.62
14,Cc1nc(C)n(CC2CCCCN2Cc2nnc(C3CC3)o2)n1 (stereo not given),-4.29
15,COCCN(C)C(=O)Nc1ccc2c(ccn2CCOC)c1,-20.9
16,Fc1ccc(CN2CC[C@H]3O[C@@H](COCC4CCOCC4)CC[C@H]32)cc1,-14.5
17,Cn1ccc(CN2CCC(COC3CCCC3)CC2)cc1=O,-19.3
18,Cc1nnc(N2CCOC(Cn3cccn3)C2)c(C#N)c1C (stereo not given),19.5
19,Cc1ncsc1CCC(=O)N1CCCC[C@H](N(C)C)C1,3.62
20,CCc1cnc(C)nc1NCCN1CCCCCC1,-69.6

row,SMILES,Percent Effect [%]
1,Cc1cnn(CC2CN(CC(=O)N(C)Cc3cccs3)CCO2)c1 (stereo not given),-8.69
2,Cc1nc(C)n(CC2CCCN(c3ncnc4sccc34)C2)n1 (stereo not given),21.2
3,CC(C(=O)N1CCCN(c2ncccc2C#N)CC1)n1ccnc1 (stereo not given),24
4,CC(C)n1cc(S(=O)(=O)N2CCCCC2)cn1,-17.6
5,Cc1nn(C)c2c(NCc3ccccc3F)nc(C3CC3)nc12,-20.5
6,O=C(O)c1nnn(-c2ccc(F)c(F)c2)c1-c1ccncc1,-13
7,CC(Cn1cccn1)NCc1nc(-c2cccc(Cl)c2)no1 (stereo not given),22.5
8,Cc1ncc(-c2nc3cc(S(=O)(=O)N4CCCC4)ccc3n2C)cn1,0.802
9,Cc1n[nH]c(C2CN(C(=O)CCc3ccsc3)CCO2)n1 (stereo not given),-2.19
10,COc1ccc(-c2nc(CN3CCCC3Cn3cccn3)no2)cc1 (stereo not given),-24.1
11,CN(CCCOc1ccccc1)C(=O)CN1CCc2cncnc2C1,9.42
12,O=S(=O)(C1CC1)N1CCC2(CC1)CC(Oc1cccnc1)CO2 (stereo not given),-0.225
13,O=C1CC[C@H]2[C@H](CCN2C(=O)C2CCCO2)N1Cc1ccncc1 (stereo not given in full),-64
14,COCc1nc2cc(NCc3ccncc3)ccc2o1,-55.9
15,COc1ccc(-c2cnc(CN3CCn4c(C)nnc4C3)o2)cc1,-27.2
16,Cc1ccc(S(=O)(=O)N2CCOc3ccccc32)cc1C(=O)O,-32.8
17,COC(=O)c1ccc(N2CCN(CCC#N)C(C)C2)cc1 (stereo not given),37.7
18,Cn1ccnc1CN1C[C@@H](CN2CCC(CO)CC2)[C@@H](CO)C1,12.7
19,c1ccc(-c2noc(CN3CCc4cncnc4C3)n2)nc1,-24.6
20,Cc1ccc([C@@H]2CN(C(=O)c3csc(C)n3)C[C@H]2NC(=O)C2CC2)cc1,15.2
